Screening results deposited in PubChem by National Center for Advancing Translational Sciences (NCATS).
Only some compounds are listed: those with a hit (about 1.7% of all), similar ones and a draw of the others.
GLP1R ag – activates the human GLP-1 receptor. HEK293 GLP-1R CRE-luciferase, luminescence, 4-6 h; cells express a hypersensitive GLP-1R form. Potency, µM (titrated, usually from 45.6 µM), for inactives: top-dose activation, hits mostly activators. 380,000 compounds, 0.007% hits; note: % of control where 0% means no effect
HEK293 tox – cytotoxicity in counter-screen for GLP-1R inverse agonists | HEK293 cAMP-luciferase reporter cells, luminescence, 24 h | Potency, µM (series often up to 38.3 µM), without a hit: at the highest dose activity change, negative = inhibition, usual class: inhibitors | 410,000 compounds, 0.13% hits | AID 624418;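 note: loss of luciferase light is scored as toxicity; % is set by controls: 0 for no effect and ±100 for the full control effect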
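Seeding density was 200 cells/uL; after overnight-length (12 h) culture, 23 nL compounds went on for 24 h at 37 °C. Readout used a luciferase detection reagent, luminescence taken after 12 min at room temperature.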
GLP1R inv ag – acts as inverse agonist at human GLP-1 receptor; P43220; HEK293 GLP-1R CRE-luciferase, luminescence, 24 h; GLP-1R form is constitutively active; Potency, µM (highest dose often 38.3 µM), inactives show at the top dose activity change, negative = inhibition, hits mostly inhibitors; 410,000 compounds, 1.6% hits; note: % is set by controls: 0 for no effect and ±100 for the full control effect; nearly all actives have a fitted effect of over 55% in size
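Stable HEK293 clone (constitutively active GLP-1R + cAMP-response luciferase); 200 cells/uL plated, 12 h pre-culture, compound 24 hr, 37 deg C/5% CO2; detection reagent 12 min RT; luminescence.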
PTHR1 ag – activates the human parathyroid hormone receptor PTHR1; 410,000 compounds, 0.075% hits; AID 743266; HEK293 GP2 PTHR1 cells, GloSensor cAMP luminescence, 1 h; Potency, µM (doses to about 115 µM), inactives show at the highest dose activation, usual class: activators; note: nearly all actives have a fitted effect of over 55% in size
Target sequence (Q03431 whole entry, looked up): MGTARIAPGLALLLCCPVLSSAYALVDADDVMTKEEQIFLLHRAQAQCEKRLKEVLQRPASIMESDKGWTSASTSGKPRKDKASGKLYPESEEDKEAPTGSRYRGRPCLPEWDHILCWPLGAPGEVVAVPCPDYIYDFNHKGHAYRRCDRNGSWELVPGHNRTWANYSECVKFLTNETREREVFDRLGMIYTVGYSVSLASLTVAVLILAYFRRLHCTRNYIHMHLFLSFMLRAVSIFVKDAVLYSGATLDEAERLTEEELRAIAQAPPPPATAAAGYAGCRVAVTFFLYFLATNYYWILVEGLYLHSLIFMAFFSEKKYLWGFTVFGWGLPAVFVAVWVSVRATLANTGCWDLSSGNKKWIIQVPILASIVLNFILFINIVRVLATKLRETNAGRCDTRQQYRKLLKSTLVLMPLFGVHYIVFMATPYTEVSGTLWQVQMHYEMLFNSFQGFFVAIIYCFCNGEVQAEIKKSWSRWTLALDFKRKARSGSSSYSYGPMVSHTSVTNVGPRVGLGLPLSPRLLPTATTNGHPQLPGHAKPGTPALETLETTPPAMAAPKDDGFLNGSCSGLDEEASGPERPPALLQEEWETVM
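HEK-293-derived GP2 cells expressing PTHR1 and a GloSensor cAMP reporter, 3,000/well, plated overnight, given luciferin plus IBMX (each 0.5 mM as added) for 1 h at 37 °C, then compound for 1 h at 37 °C. Luminescence was read after 15 min at room temperature.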
Active calls of the source: *; i = inactive; ? = inconclusive; . = no result shown; [ ] = another dose, or the depositor's remark. Calls come from the whole dose curve; as a rule, active = well fitted curve in the direction sought with a large enough effect; inconclusive = small, poorly fitted or top-dose-only effect, or another doubt; inactive = no such curve, though single readings can be large; an effect the other way counts as inactive or inconclusive. Potency is the fitted concentration of half-maximal effect.

SMILES	GLP1R ag	HEK293 tox	GLP1R inv ag	PTHR1 ag
O=C(CSCc1ccccc1)N/N=C/c1ccccc1OCc1ccccc1	8%	2%	29%	i
CC(C)C[C@H](N)c1cn([C@@H](CCCCN)C(=O)N2CCNCC2)nn1	-22%	?	0.89µM*	-1%
CCSc1nc2ccccc2c(=O)n1C1CCOC(C)(C)C1 (configuration not stated)	23%	-5%	?	-7%
CC(C)CCNC(=O)CCc1nnc2n(CCCOC(C)C)c(=O)c3ccccc3n12	0%	-1%	9%	-8%
CCOc1cc(/C=C2\SC(=S)N(Nc3ccccc3)C2=O)ccc1O	-3%	-8%	?	-86%
CCO[C@H]1OC(C(=O)N2CCOCC2)=C[C@@H](c2ccc(C(F)(F)F)cc2)[C@@H]1CCCO	7%	5%	-5%	-2%
O=C(Nc1ccc(Br)cc1)Nc1nc2c(s1)CCCCCC2	.	-10%	-11%	i
CCN(CC)C(=O)CSc1nc(-c2ccc(C)cc2)nc2c1Cc1c(CO)cnc(C)c1O2	.	-17%	-4%	i
Cc1ccc2oc(C(=O)N(Cc3ccccc3)C3CCS(=O)(=O)C3)c(C)c2c1 (configuration not stated)	21%	-21%	?	-7%
CN(C)CCNc1ncnc2c1cnn2-c1ccc(Cl)cc1	-14%	?	3.2µM*	-60%
CCCCC(CC)CNC(=O)CCCc1nnc2n(CCC)c(=O)c3sccc3n12 (configuration not stated)	.	-18%	?	-33%
COc1ccc(-c2cc3ccccc3n2CC(O)CN2CCOCC2)cc1 (configuration not stated)	3%	-6%	?	i
COc1cccc(C(=O)NCC(=O)N2CCC3(CC2)NCCc2[nH]cnc23)c1	-4%	-1%	7%	-4%
S=C1SCN(Cc2ccco2)CN1Cc1ccco1	0%	?	5.6µM*	-10%
O=C(NCc1ccco1)C(c1ccncc1)N(C(=O)Cc1cccs1)c1ccccc1 (configuration not stated)	8%	11%	4%	-6%
Cc1cccc(C2(c3cccc(C)c3)CC2C(=O)Nc2ccc([N+](=O)[O-])cc2O)c1 (configuration not stated)	-5%	?	2.5µM*	-29%
CCCCn1c(NC(=O)c2ccccc2Cl)c(C#N)c2nc3ccccc3nc21	-4%	465%	5.6µM*	-19%[57.5 µM]
CC1(C(=O)NCc2ccccc2)Cc2c(-c3ccc4c(c3)OCO4)ccnc2O1 (configuration not stated)	10%	-25%	2.8µM*	i
Cc1cc(Nc2nc3ccccc3c3nnc(C)n23)ccc1Br	.	5%	-3%	i
COc1ccccc1NC(=O)CSc1nnc(C2CCCCC2)n1-c1ccccc1	14%	-11%	3.2µM*	-11%
CNC(=S)NNC(=O)CCn1nc(C)c(Br)c1C	-9%	-11%	0%	i
CCCN(CCC)c1ncnc2c1cnn2-c1ccc(OC)cc1	11%	-3%	10µM*	-33%
Cc1ccccc1OCC(O)CNCCOc1ccc(C(N)=O)cc1 (configuration not stated)	1%	.	.	.
COc1cc(/C=N/NS(=O)(=O)c2ccc(C)cc2)ccc1OCc1cccc(C(=O)O)c1	-3%	-1%	3.2µM*	-33%
Cc1ccc(NS(=O)(=O)c2cccc(C(=O)NCC3(N(C)C)CCCCC3)c2)cc1	-2%	-16%	?	-49%
SMILES	GLP1R ag	HEK293 tox	GLP1R inv ag	PTHR1 ag
CCC1SC2=NC(C)=C(C(=O)OCC(C)C)C(/C=C/c3ccccc3OC)N2C1=O (configuration not stated)	25%	7%	7.9µM*	-40%
CS(=O)(=O)Nc1cc2occ(NC=O)c(=O)c2cc1Oc1ccccc1	-5%	.	.	.
CCc1cccc(C)c1NC(=O)CN(C)Cc1cccc(F)c1	4%	-3%	8.9µM*	i
CCCCC(=O)OC1=C(C(=O)c2ccccc2)N(CC)S(=O)(=O)c2ccccc21	.	-25%	?	i
Cc1ccc(-c2nn(-c3ccccn3)c(=O)c3ccccc23)cc1C	11%	-8%	10µM*	i
Cn1c(N)c(C(=O)COC(=O)c2ccccc2C(=O)c2ccc(Cl)cc2)c(=O)n(C)c1=O	14%	-21%	11µM*	-6%
Cc1c(Cl)cccc1NC(c1ccc(F)cc1)c1nnc(-c2ccccc2)o1 (configuration not stated)	.	25%	8.9µM*	i
COC(=O)C1=C(C)NC(C)=C(C(=O)OC(C)C)[C@H]1c1cccc2nonc12	-1%[19.8 µM]	.	.	.
Cc1ccc(C)c(N2CCN(C(=O)C3CCN(S(=O)(=O)c4c(C)noc4C)CC3)CC2)c1	1%	-14%	11µM*	-29%
Cc1cccc(Nc2nc(N)nc(CCl)n2)c1C	31%	-26%	5µM*	i
CCc1ccc2oc(-c3ccc(OC)cc3)cc(=Nc3c(C)n(C)n(-c4ccccc4)c3=O)c2c1	-4%	-11%	10µM*	-95%
CCN1CCN(c2ccc(NC(=O)c3ccc(OC)c(S(=O)(=O)N4CCCC4)c3)cc2)CC1	18%	-5%	-7%	-27%
Oc1cccc(-c2c3nc(c(-c4cccc(O)c4)c4ccc([nH]4)c(-c4cccc(O)c4)c4nc(c(-c5cccc(O)c5)c5ccc2[nH]5)CC4)C=C3)c1	-5%	.	.	.
CCN(CC)S(=O)(=O)c1cccc(C(=O)N[C@H](C(=O)NCc2ccccc2F)C(C)C)c1	-1%	2%	?	10%
Cn1c(=O)n(Cc2ccccc2)c(=O)c2c1nc(NCC1CCCO1)n2Cc1ccccc1 (configuration not stated)	1%	?	4µM*	-1%[57.5 µM]
CN(C)C1(CNC(=O)c2cccc(S(=O)(=O)NCc3ccccc3)c2)CCCCC1	2%	9%	?	32µM*
CC(C)c1cccc(C(C)C)c1OC(=O)[C@H]1OC(c2ccc(Br)cc2)=C[C@@H]1c1ccc(Br)cc1	-2%	-7%	13µM*	-86%
CCC(CO)Oc1cc(NCc2ccccc2Cl)c2ncn(C(C)C)c2c1 (configuration not stated)	8%	-18%	37%	-19%
CCc1ccc([C@@H]2CC=C(C(=O)O)[C@H](c3ccc(C(C)(C)C)cc3)N2S(=O)(=O)c2ccc(C)cc2)cc1	-5%	-11%	13µM*	-20%
COC(=O)c1[nH]c2ccc(C)cc2c1NC(=O)CN1CCC(C)CC1	-6%	-19%	6.3µM*	i
Cc1cccc(C(=O)NC2=NC(c3ccc(Cl)cc3)CC(=O)N2)c1 (configuration not stated)	.	3%	-30%	-84%
